Assay results from PubChem BioAssay (NCATS).
Where “and” joins values, the source holds several entries; their conditions need not be identical. Identical values can stand only once. Inconclusive results are not listed. Calls of active or inactive are those of the source. Unless noted, the call rests on the fitted dose curve; in most records, active means well fitted curve in the direction sought with a large enough effect; inconclusive means small, poorly fitted or top-dose-only effect, or another doubt; inactive means no such curve, though single readings can be large; an effect the other way counts as inactive or inconclusive.

Legend:
[1] = qHTS assay for environmental chemicals that activate the Aryl hydrocarbon Receptor (AhR) signaling pathway (AID 651777); settings: 1A2-DRE human hepatoma cells, luciferase, 24 h; activation: stronger effect = higher value; further: nearly all actives have a fitted effect of over 15% in size; further: potency means the concentration at half of the fitted maximal effect; on activation: % of control where 0% means no effect
In short: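 Concentration–response screening used 1,200 1A2-DRE cells per well, 24 hr compound exposure (37 C, 5% CO2), and One-Glo luminescence as the AhR-driven CYP1A2 reporter signal.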

[2] = biological target: Peroxisome proliferator-activated receptor alpha (Homo sapiens) (UniProt Q07869); assay: qHTS assay for small molecule agonists of the peroxisome proliferator-activated receptor alpha (PPARalpha) signaling pathway (AID 651778); settings: PathHunter PPARalpha complementation, chemiluminescence, 6 h; max response: stronger effect = higher value; further: % of control where 0% means no effect
Chain of Peroxisome proliferator-activated receptor alpha (Homo sapiens) (Q07869 whole entry, looked up): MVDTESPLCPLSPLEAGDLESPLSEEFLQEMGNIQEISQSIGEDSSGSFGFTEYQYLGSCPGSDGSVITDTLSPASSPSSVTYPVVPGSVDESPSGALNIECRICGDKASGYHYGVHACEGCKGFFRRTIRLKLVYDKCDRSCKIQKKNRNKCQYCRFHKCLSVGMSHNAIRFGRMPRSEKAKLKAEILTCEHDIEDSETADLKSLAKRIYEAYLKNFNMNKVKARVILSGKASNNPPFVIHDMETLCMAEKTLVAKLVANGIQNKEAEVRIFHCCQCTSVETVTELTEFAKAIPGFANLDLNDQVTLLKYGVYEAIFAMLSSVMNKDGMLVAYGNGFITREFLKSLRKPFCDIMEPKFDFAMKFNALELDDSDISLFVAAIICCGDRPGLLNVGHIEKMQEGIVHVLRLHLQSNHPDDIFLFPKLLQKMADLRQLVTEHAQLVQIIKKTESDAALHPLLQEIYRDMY
In short: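 Cells plated at 2,000/well and held overnight at 37 C, 5% CO2, then compound added by pin tool for 6 hr; after PathHunter detection reagent and 60 min at room temperature, chemiluminescence from enzyme complementation was read.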

[3] = biological target: Nuclear receptor ROR-gamma (Homo sapiens) (UniProt P51449); assay: qHTS assay for small molecule antagonists of the retinoid-related orphan receptor gamma (ROR-gamma) signaling pathway (AID 651802);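 further: CHO cells with doxycycline-induced ROR-gamma expression; on the % scale 0 is the no-effect control and ±100 the full control effect; nearly all actives have a fitted effect of over 60% in size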
Chain of Nuclear receptor ROR-gamma (Homo sapiens) (P51449 whole entry, looked up): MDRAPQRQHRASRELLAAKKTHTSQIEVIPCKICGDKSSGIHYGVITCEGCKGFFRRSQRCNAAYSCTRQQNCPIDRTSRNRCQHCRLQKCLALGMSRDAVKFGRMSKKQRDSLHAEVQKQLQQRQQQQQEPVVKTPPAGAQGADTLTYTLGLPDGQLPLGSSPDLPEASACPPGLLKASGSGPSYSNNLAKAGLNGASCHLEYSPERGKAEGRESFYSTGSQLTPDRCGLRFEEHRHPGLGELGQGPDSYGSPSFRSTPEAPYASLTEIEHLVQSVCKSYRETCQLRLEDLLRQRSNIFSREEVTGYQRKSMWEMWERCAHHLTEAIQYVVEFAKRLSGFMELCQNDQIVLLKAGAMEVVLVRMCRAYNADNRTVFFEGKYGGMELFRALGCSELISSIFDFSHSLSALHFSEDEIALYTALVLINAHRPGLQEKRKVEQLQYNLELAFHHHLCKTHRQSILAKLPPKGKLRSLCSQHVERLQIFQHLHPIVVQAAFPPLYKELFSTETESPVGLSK
In short: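 Steps: cells dispensed; compound or DMSO transferred by pin tool; doxycycline added to induce the ROR response element-driven luciferase; plates held 16hr at 37C; ONE-Glo added and luminescence measured.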

[4] = biological target: Arylsulfatase A (Homo sapiens) (UniProt P15289); assay: qHTS screen for enhancers of Arylsulfatase A (ASA1): LOPAC Validation Assay (AID 720538); further: 0% is about no effect
Chain of Arylsulfatase A (Homo sapiens) (P15289 whole entry, looked up): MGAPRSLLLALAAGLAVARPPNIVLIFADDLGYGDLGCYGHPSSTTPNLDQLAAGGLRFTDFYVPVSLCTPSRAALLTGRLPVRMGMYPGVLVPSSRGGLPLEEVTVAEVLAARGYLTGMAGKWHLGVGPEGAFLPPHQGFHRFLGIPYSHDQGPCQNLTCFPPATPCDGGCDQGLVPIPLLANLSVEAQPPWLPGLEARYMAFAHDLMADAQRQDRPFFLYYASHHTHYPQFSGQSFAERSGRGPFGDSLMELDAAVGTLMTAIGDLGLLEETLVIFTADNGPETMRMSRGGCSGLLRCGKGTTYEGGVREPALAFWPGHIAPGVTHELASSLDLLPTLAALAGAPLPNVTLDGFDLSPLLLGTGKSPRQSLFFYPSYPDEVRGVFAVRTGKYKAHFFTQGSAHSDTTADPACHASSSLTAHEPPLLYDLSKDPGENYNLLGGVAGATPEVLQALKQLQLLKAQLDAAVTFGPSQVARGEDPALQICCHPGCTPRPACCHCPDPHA
In short: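 SV40-transformed skin fibroblasts from an MLD patient (ASA-I179S) were treated with compounds for 48h at 37 degree C, then lysed with 0.5mM pNCS final substrate for 14h at room temperature; NaOH stop, fluorescence read (Ex=525 nm; Em=598 nm).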

[5] = qHTS for compounds that reverse cellular toxicity of Amyloid beta (A-beta) peptide in yeast: LOPAC Validation Assay (AID 720559);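 further: plate controls were DMSO for no effect and equimolar ferric chloride plus clioquinol rescue for full effect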
In short: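 Yeast cells expressing toxic A-beta were combined with pinned compounds in growth medium and incubated 48 hr at 30 C. Growth was read as absorbance at 600 nm and normalized to DMSO and to an equimolar FeCl3/clioquinol positive control.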

[6] = qHTS for Activators of Parkin Expression: LOPAC Validation Assay (NLuc Reporter) (AID 720572;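 further: 0% = DMSO and 100% = positive control compound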)
In short: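 Cells harboring the Parkin-promoter coincidence reporter were treated for 24 h at seven concentrations. NLuc output was measured sequentially after the FLuc channel and scaled between DMSO and positive control values.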

[7] = qHTS for Activators of Parkin Expression: LOPAC Validation Assay (FLuc Reporter) (AID 720573; further: potency means the concentration at half of the fitted maximal effect;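 on activation: 0% = DMSO and 100% = positive control compounds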)
In short: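 Neuronal cell line stably carrying FLuc/NLuc coincidence reporter under Parkin promoter; cells plated 24 h, then compounds added in 7-point dose response for 24 h at 37 C. FLuc luminescence read; normalized to DMSO and positive control (100%).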

[8] = qHTS assay for small molecule agonists of the antioxidant response element (ARE) signaling pathway measured by Nrf2-dependant transcriptional activity (AID 720636; active means well fitted curve in the direction sought with a large enough effect in the repeat runs; an effect the other way counts as inactive or inconclusive;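 further: HepG2 cells with an ARE-driven luciferase reporter; % of control where 0% means no effect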)
In short: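 Attachment 6 hr at 37 C, then compound versus DMSO vehicle for 16 hr in ARE-luc HepG2 cells (1% dialyzed FBS); luminescence recorded 30 min after ONE-Glo addition at room temperature.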

[9] = qHTS assay for small molecule antagonists of the retinoid-related orphan receptor gamma (ROR-gamma) signaling pathway - cell viability counter screen (AID 720652; active means well fitted curve in the direction sought with a large enough effect in the repeat runs; an effect the other way counts as inactive or inconclusive;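 further: CHO reporter cells with doxycycline-induced ROR-gamma expression; compound exposure lasted 16 hr before ATP read; on the % scale 0 is the no-effect control and ±100 the full control effect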)
In short: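 Steps: seed CHO cells bearing TET-inducible ROR and ROR response element-luciferase; rest 5 hr at 37 C; add compound, then doxycycline; incubate 16 hr; add CellTiter-Glo and read luminescence as ATP-based viability.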

[10] = qHTS assay for small molecule agonists of the antioxidant response element (ARE) signaling pathway measured by Nrf2-dependant transcriptional activity - cell viability counter screen (AID 720653; active means well fitted curve in the direction sought with a large enough effect in the repeat runs; an effect the other way counts as inactive or inconclusive; further: on the % scale 0 is the no-effect control and ±100 the full control effect); settings: ARE-bla HepG2 viability, CellTiter-Glo ATP luminescence, 16 h; max response: stronger effect = lower value
In short: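 ARE-bla HepG2 cells (2,000/well) rested 5 hrs at 37C/5% CO2, then exposed to compounds in DMSO for 16 hrs. Viability was read in the same wells as intracellular ATP by luminescence, 30 min at room temperature after reagent addition.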

[11] = biological target: T1, Hexokinase-4 (Homo sapiens) + Glucokinase regulatory protein (Homo sapiens) (UniProt P35557+Q14397); assay: qHTS assay for inhibitors of recombinant human GCK-GKRP interaction: Diaphorase-coupled assay (AID 743205)
T1 sequence (P35557 whole entry, looked up): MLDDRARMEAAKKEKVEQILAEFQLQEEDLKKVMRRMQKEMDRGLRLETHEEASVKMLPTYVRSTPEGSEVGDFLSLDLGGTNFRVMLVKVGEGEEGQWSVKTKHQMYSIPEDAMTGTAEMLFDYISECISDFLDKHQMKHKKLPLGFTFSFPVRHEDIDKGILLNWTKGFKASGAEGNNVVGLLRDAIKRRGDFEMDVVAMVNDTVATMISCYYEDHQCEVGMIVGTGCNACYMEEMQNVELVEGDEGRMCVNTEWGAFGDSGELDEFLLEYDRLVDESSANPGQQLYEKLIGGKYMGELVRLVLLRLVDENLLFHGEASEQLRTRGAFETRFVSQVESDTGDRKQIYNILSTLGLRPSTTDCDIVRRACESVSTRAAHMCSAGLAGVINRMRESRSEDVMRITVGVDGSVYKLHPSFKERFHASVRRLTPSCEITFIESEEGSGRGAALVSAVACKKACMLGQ
T1 sequence (Q14397 whole entry, looked up): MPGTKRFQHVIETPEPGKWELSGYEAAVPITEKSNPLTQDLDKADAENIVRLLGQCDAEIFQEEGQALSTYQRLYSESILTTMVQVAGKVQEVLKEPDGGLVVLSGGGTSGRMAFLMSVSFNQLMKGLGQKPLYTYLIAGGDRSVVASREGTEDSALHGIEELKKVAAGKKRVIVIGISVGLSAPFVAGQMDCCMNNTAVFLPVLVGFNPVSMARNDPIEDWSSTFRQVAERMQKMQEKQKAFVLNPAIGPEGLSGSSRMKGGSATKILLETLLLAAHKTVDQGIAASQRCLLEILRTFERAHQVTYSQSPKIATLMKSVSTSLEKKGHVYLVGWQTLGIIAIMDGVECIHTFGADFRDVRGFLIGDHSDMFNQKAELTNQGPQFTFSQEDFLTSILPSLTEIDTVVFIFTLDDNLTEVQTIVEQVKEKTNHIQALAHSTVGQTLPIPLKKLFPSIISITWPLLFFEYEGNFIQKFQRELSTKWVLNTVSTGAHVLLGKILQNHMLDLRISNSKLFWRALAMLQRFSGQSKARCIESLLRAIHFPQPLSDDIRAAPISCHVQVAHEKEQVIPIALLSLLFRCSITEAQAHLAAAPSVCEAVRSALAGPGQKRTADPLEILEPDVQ
In short: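 GST-GCK (10 nM) with FLAG-GKRP (10 nM), 5 mM glucose and 0.4 mM ATP in pH 7.6 Hepes; compounds preincubated 20 min with substrate. G6PDH/diaphorase coupling converts resazurin to resorufin, read kinetically (ex 525/em 590 nm) for 30 min.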

[12] = biological target: T1, Hexokinase-4 (Homo sapiens) + Glucokinase regulatory protein (Homo sapiens); assay: qHTS assay for inhibitors of recombinant human GCK-GKRP interaction: ADP-Glo assay (AID 743206);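 further: plate controls were DMSO plus enzyme for no effect and no enzyme for full effect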
In short: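 Pin-transferred compounds meet a 15 nM GST-GCK/15 nM FLAG-GKRP/2 uM S6P mix (dispense concentrations). ATP is then added to 0.4 mM final with 5 mM glucose, and the reaction runs 60 min at room temperature. ADP is quantified luminescently.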

[13] = biological target: T1, Hexokinase-4 (Homo sapiens) + Glucokinase regulatory protein (Homo sapiens); assay: qHTS assay for inhibitors of recombinant human GCK-GKRP interaction: HTRF assay (AID 743207);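 further: 0% = DMSO with GCK present and -100% = DMSO wells lacking GCK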
In short: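 GST-GCK and FLAG-GKRP (5 nM each) were combined with 2 uM S6P in pH 7.1 Hepes/MgCl2/KCl/DTT buffer, then compound and anti-FLAG XL665/anti-GST K antibodies were added. After 60 min at room temperature, HTRF 665/615 nm emission was read.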

[14] = qHTS Assay for Identifying Gametocytocidal Compounds (AID 743244);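 further: on the % scale 0 is the no-effect control and ±100 the full control effect; actives lower the fluorescent signal which means gametocytes are killed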; settings: P. falciparum 3D7 stage III-V gametocytes, alamarBlue, 72 h; max response: stronger effect = lower value
In short: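 Using 20,000 stage III–V 3D7 gametocytes per well, compounds were incubated 72 h under 37 °C/5% CO2. Viability was then assessed by 24 h alamarBlue reduction, measured fluorometrically at 525/598 nm.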

[15] = qHTS assay for cell viability of HEK293 cells (AID 743288); settings: ATP luminescence (CellTiter-Glo), 18 h; max response: stronger effect = lower value; further: on the % scale 0 is the no-effect control and ±100 the full control effect; nearly all actives have a fitted effect of over 50% in size
In short: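 After 18 h compound exposure at 37 C, parental HEK293 cells (2,000/well) are lysed with CellTiter-Glo and luminescence is read following 30 min at room temperature.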

[16] = qHTS assay for cell viability of the p53RE-bla HCT-116 cell line (AID 743292); further: on the % scale 0 is the no-effect control and ±100 the full control effect; nearly all actives have a fitted effect of over 55% in size
In short: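 Compound-exposed HCT-116 (p53RE-bla) cells, 4,000 per well, were kept 16 h at 37 C following a 5 h preincubation. Cell number was estimated from total ATP by CellTiter-Glo luminescence read after 30 min at room temperature.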

[17] = qHTS assay to identify small molecules that stimulate interleukin-8 (IL-8) secretion (AID 651758; active means well fitted activation curve with a large enough effect in the signal ratio; the % refers to the signal ratio; further: 0% is about no effect)
In short: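 Quantitative HTS in THP-1 monocytic cells at 2000 cells per well, with 16 hrs compound incubation at 37 C. IL-8 in the medium was then quantified by HTRF immunoassay, read after 1-3 hrs at room temperature.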

[18] = qHTS for small molecule inhibitors of Yes1 kinase: Counter Assay (AID 686950);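 further: no kinase present so only ADP-Glo detection of a fixed ADP amount is tested; luminescence from ADP-Glo reporting ADP in a fixed ATP and ADP mixture; 0% = DMSO wells with ATP plus ADP and -100% = ATP-only wells without ADP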
In short: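 Measuring interference with ADP-Glo, the assay ran 60 min at room temperature on an ATP/ADP mix lacking enzyme. Values were normalized to ATP-plus-ADP (maximum) and ATP-only (minimum) DMSO controls.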

[19] = qHTS profiling for inhibitors of Plasmodium falciparum (3D7) proliferation (AID 743322; call rule not given here;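 further: infected erythrocytes exposed to compound for 72 h before lysis; 100% = DMSO vehicle wells and 0% = 0.29 µM artemisinin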); settings: P. falciparum 3D7 proliferation, at 28.7 µM (top of the series)
In short: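 Parasite DNA was quantified by SYBR Green I fluorescence (ex 485, em 535 nm) after overnight lysis in saponin/Triton buffer at room temperature. Cultures at 0.3% parasitemia and 2.5% hematocrit were first exposed to compound for 72 h at 37 C; signals were normalised to artemisinin (0.29 uM) and vehicle wells.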

Cc1cn([C@H]2C=C[C@@H](CO)O2)c(=O)[nH]c1=O
inactive: activation [1] 0.0815% and -0.191% and -0.434% | max response [2] 1.44% and 1.55% and -0.234% | Potency [3] | Potency [4] | outcome [5] | outcome [6] | Potency [7] | outcome [8] | Potency [9] | max response [10] 6.12% and 3.59% and -11.2% | Potency [11] | Potency [12] | Potency [13] | max response [14] 12.3% and 14% | max response [15] -5.34% and -4.2% and -3.76% | Potency [16]

CC(C)NCC(O)c1ccc(O)c(O)c1 (stereo not drawn)
inactive: activation [1] 0.956% and 0.375% | max response [2] -1.03% and -0.0809% | Potency [3] | outcome [5] | outcome [6] | Potency [7] | outcome [8] | Potency [9] | max response [10] 0.482% and -3.43% | Potency [11] | Potency [12] | Potency [13] | max response [14] -2.95% | max response [15] 0.858% and -11.4% | Potency [16]

O=C(CCCN1CCC(O)(c2ccc(Cl)cc2)CC1)c1ccc(F)cc1
inactive: activation [1] -0.128% | max response [2] -1.35% | Potency [4] | outcome [5] | outcome [6] | Potency [7] | outcome [8] | max response [10] -9.04% | max response [15] -20.6% | Potency [16]

CCC1(c2ccccc2)C(=O)NCNC1=O
inactive: activation [1] -1.18% and 8.62% | max response [2] -5.03% and -3.26% | Potency [3] | Potency [4] | outcome [5] | outcome [6] | Potency [7] | outcome [8] | Potency [9] | max response [10] 3.8% and 3.23% | Potency [11] | Potency [12] | Potency [13] | max response [14] 16.7% and 25% | max response [15] -2.05% and -6.21% | Potency [16]

O=c1[nH]cc(F)c(=O)[nH]1
inactive: activation [1] -0.168% | max response [2] -2.48% | Potency [3] | outcome [6] | Potency [7] | outcome [8] | Potency [9] | max response [10] -3.42% | Potency [11] | Potency [12] | Potency [13] | max response [14] 14.8% and 3.27% | max response [15] -0.211% | Potency [16]

CCOC(=O)C(C)(C)Oc1ccc(Cl)cc1
inactive: activation [1] 0.305% | max response [2] 5.39% | Potency [4] | outcome [5] | outcome [6] | Potency [7] | outcome [8] | max response [10] -4.42% | Potency [11] | Potency [12] | Potency [13] | max response [14] 9.62% and 0.495% | max response [15] -5.02% | Potency [16]

CC(C)C(=O)Nc1ccc([N+](=O)[O-])c(C(F)(F)F)c1
inactive: activation [1] 3.62% and 3.92% | max response [2] -5.17% and -3.96% | Potency [4] | outcome [5] | outcome [6] | Potency [7] | outcome [8] | Potency [9] | max response [10] -4.94% and -9.28% | Potency [11] | Potency [12] | Potency [13] | max response [14] -7.87% and -5.86% | max response [15] -5.73% and -15.5% | Potency [16]

O=c1c(-c2ccc(O)cc2)coc2cc(O)cc(O)c12
inactive: outcome [17] | max response [2] -1.44% and -0.484% | Potency [3] | outcome [18] | Potency [4] | outcome [5] | max response [10] 0.177% and -1.16% | Potency [11] | Potency [12] | Potency [13] | max response [14] 20.7% and 7.37% | max response [15] -13% and -14.1% | Potency [16]
active: Potency [1] 12.6 µM | Potency [7] 8.2 µM

CN(C)CCOC(c1ccccc1)c1ccccc1
85.5%: remaining parasite growth % (stronger effect = lower value) [19]
inactive: activation [1] 0.827% | max response [2] -3.61% | Potency [4] | outcome [5] | outcome [6] | Potency [7] | outcome [8] | max response [10] -12% | Potency [11] | Potency [12] | Potency [13] | max response [14] -13.8% and 10.9% | max response [15] -15% | Potency [16]

COc1ccc2c(c1)c(CC(=O)O)c(C)n2C(=O)c1ccc(Cl)cc1
inactive: activation [1] 0.534% and -1.07% | max response [2] 11.2% and 10.8% | Potency [4] | outcome [5] | Potency [7] | outcome [8] | Potency [9] | max response [10] 1.73% and -1.81% | Potency [11] | Potency [12] | Potency [13] | max response [14] 2.39% and 17.2% | max response [15] 11.9% and -6.39% | Potency [16]

Cn1cnc2c1c(=O)[nH]c(=O)n2C
inactive: activation [1] 2.86% | max response [2] -2.11% | Potency [4] | outcome [5] | outcome [6] | Potency [7] | outcome [8] | max response [10] 4.98% | Potency [11] | Potency [12] | Potency [13] | max response [14] -9.46% and -3.09% | max response [15] -4% | Potency [16]
